Experimental data from PubChem BioAssay (NCATS).
Results filed as inconclusive are left out. Active and inactive are the calls of the source. Calls come from the whole dose curve; as a rule, active = well fitted curve in the direction sought with a large enough effect; inconclusive = small, poorly fitted or top-dose-only effect, or another doubt; inactive = no such curve, though single readings can be large; an effect the other way counts as inactive or inconclusive.

How the values were obtained:
[1] = qHTS of pediatric cancer cell lines to identify multiple opportunities for drug repurposing: Confirmatory screen for control Hh wild type fibroblast cells (AID 1347121); conditions: viability qHTS; series mostly up to 45.9 µM; note: nearly all actives have a fitted effect of over 70% in size; note: potency is the fitted concentration of half-maximal effect
How it was run: (§1)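 Cells (500-1,000/well) in growth media were settled 5 h at 37 degrees C, then given compounds for 48 h. Viability was read as CellTiter-Glo luminescence. Primary runs used MIPE at 11 points (0.78 nM-46 µM) and NPC at 8 points (0.59 nM-46 µM); follow-ups used 11 points.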

[2] = qHTS of pediatric cancer cell lines to identify multiple opportunities for drug repurposing: Confirmatory screen for Rh41 cells (AID 1347123); conditions: Rh41 rhabdomyosarcoma cells, viability/cytotoxicity qHTS; series mostly up to 45.9 µM;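 note: 48 h compound exposure; nearly all actives have a fitted effect of over 60% in size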; note: potency is the fitted concentration of half-maximal effect
How it was run: as §1

[3] = qHTS of pediatric cancer cell lines to identify multiple opportunities for drug repurposing: Confirmatory screen for Rh30 cells (AID 1347126); conditions: Rh30 rhabdomyosarcoma cell viability; series mostly up to 45.9 µM; note: nearly all actives have a fitted effect of over 55% in size; note: potency is the fitted concentration of half-maximal effect
How it was run: as §1

[4] = qHTS of pediatric cancer cell lines to identify multiple opportunities for drug repurposing: Confirmatory screen for OHS-50 cells (AID 1347128); conditions: OHS-50 osteosarcoma cells viability; series mostly up to 45.9 µM;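 note: compound exposure lasted 48 h at 37 degrees C; nearly all actives have a fitted effect of over 55% in size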; note: potency is the fitted concentration of half-maximal effect
How it was run: as §1

[5] = qHTS of pediatric cancer cell lines to identify multiple opportunities for drug repurposing: Confirmatory screen for SK-N-SH cells (AID 1347129); conditions: SK-N-SH neuroblastoma cell viability; series mostly up to 46.1 µM;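 note: cells exposed to compound for 48 h before viability read; nearly all actives have a fitted effect of over 60% in size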; note: potency is the fitted concentration of half-maximal effect
How it was run: as §1

[6] = system: Zika virus NS2B-NS3 protease; assay: Primary screen GU AMC qHTS for Zika virus inhibitors (AID 1347154); conditions: Zika NS2B-NS3 unlinked protease, AMC fluorogenic substrate; series mostly up to 54.1 µM; note: nearly all actives have a fitted effect of over 70% in size; note: potency is the fitted concentration of half-maximal effect
How it was run: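 Unlinked Zika NS2B hydrophilic domain/NS3 protease domain noncovalent complex (25 nM final) in 10 mM Tris-HCl pH 8.0, 0.01% Tween 20, with AMC peptide substrate. Fluorescence (ex 340, em 450 nm) change over 15 min, room temperature; percent inhibition fitted to 4-parameter Hill equation.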

[7] = system: Zika virus NS2B-NS3 protease (unlinked complex); assay: Primary screen GU Rhodamine qHTS for Zika virus inhibitors: Unlinked NS2B-NS3 protease assay (AID 1347159); conditions: Recombinant ZIKV NS2B-NS3 protease, Rhodamine110 substrate fluorescence; series mostly up to 107 µM; note: nearly all actives have a fitted effect of over 60% in size
How it was run: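 In dose–response format, inhibition of unlinked protease (25 nM) was measured with 1.5 microM bis-peptide Rhodamine110 substrate. Aprotinin served as the intraplate control.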

[8] = system: Zika virus NS2B-NS3 protease (linked construct); assay: Primary screen NINDS Rhodamine qHTS for Zika virus inhibitors (AID 1347160); conditions: purified NS2B-NS3 protease, Rhodamine110 substrate fluorescence; series mostly up to 57.1 µM; note: nearly all actives have a fitted effect of over 55% in size
How it was run: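 Each compound, titrated, sat 15 min with 25 nM linked protease before 1.5 microM Rhodamine110 substrate went in. Fluorescence gain over the next 15 min, in pH 8.0 Tris with Tween 20, gave Hill-fitted curves.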

[9] = qHTS of pediatric cancer cell lines to identify multiple opportunities for drug repurposing: Confirmatory screen for RD cells (AID 1347124); conditions: RD rhabdomyosarcoma cell viability; series mostly up to 45.9 µM;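 note: cells exposed to compound for 48 h before viability readout; nearly all actives have a fitted effect of over 65% in size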; note: potency is the fitted concentration of half-maximal effect
How it was run: as §1

[10] = qHTS of pediatric cancer cell lines to identify multiple opportunities for drug repurposing: Confirmatory screen for Rh18 cells (AID 1347125); conditions: Rh18 rhabdomyosarcoma cells, viability; series mostly up to 45.9 µM; note: nearly all actives have a fitted effect of over 55% in size; note: potency is the fitted concentration of half-maximal effect
How it was run: as §1

[11] = qHTS of pediatric cancer cell lines to identify multiple opportunities for drug repurposing: Confirmatory screen for Saos-2 cells (AID 1347127); conditions: Saos-2 osteosarcoma cell viability; series mostly up to 45.9 µM; note: nearly all actives have a fitted effect of over 60% in size; note: potency is the fitted concentration of half-maximal effect
How it was run: as §1

[12] = molecular target: N-terminal Xaa-Pro-Lys N-methyltransferase 1 (Homo sapiens) (UniProt Q9BV86); assay: qHTS Assay for Inhibitors of N-terminal methyltransferase 1 (NTMT1): LOPAC validation of the NTMT1 SAHH-coupled ThioGlo3 Assay (AID 1347143); conditions: recombinant NTMT1, SAHH-coupled ThioGlo3 fluorescence; series mostly up to 114 µM;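 note: SAH from peptide methylation measured as thiol fluorescence via SAHH coupling and ThioGlo3; nearly all actives have a fitted effect of over 70% in size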; note: potency is the fitted concentration of half-maximal effect
N-terminal Xaa-Pro-Lys N-methyltransferase 1 (Homo sapiens), sequence (Q9BV86 whole entry, looked up): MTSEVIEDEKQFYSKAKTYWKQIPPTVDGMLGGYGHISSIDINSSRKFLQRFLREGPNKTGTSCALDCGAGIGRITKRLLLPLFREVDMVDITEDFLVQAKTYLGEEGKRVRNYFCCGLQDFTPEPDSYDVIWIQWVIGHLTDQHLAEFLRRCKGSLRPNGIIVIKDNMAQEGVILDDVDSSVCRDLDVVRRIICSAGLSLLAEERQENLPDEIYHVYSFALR
How it was run: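 In this qHTS pilot against the LOPAC set, 125nM NTMT1 met compounds tested at multiple concentrations, and fluorescence was normalized to background.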

[13] = system: Zika virus NS2B-NS3 protease (unlinked); assay: Optimization of GU AMC qHTS for Zika virus inhibitors: Unlinked NS2B-NS3 protease assay (AID 1347151); conditions: recombinant ZIKV NS2B-NS3 protease, fluorogenic AMC substrate; series mostly up to 52.5 µM; note: nearly all actives have a fitted effect of over 80% in size
How it was run: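 Percent inhibition is derived from the 15-min change in AMC fluorescence, normalized against no-inhibitor and no-enzyme controls, then fitted to a 4-parameter Hill curve. Aprotinin was the intraplate control.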

Furin (Homo sapiens) = Furin (Homo sapiens) (UniProt P09958); assay: Furin counterscreen qHTS for Zika virus inhibitors (AID 1347149); conditions: furin enzymatic counterscreen, fluorogenic substrate; series mostly up to 57.5 µM; note: nearly all actives have a fitted effect of over 70% in size; note: potency is the fitted concentration of half-maximal effect
Furin (Homo sapiens), sequence (P09958 whole entry, looked up): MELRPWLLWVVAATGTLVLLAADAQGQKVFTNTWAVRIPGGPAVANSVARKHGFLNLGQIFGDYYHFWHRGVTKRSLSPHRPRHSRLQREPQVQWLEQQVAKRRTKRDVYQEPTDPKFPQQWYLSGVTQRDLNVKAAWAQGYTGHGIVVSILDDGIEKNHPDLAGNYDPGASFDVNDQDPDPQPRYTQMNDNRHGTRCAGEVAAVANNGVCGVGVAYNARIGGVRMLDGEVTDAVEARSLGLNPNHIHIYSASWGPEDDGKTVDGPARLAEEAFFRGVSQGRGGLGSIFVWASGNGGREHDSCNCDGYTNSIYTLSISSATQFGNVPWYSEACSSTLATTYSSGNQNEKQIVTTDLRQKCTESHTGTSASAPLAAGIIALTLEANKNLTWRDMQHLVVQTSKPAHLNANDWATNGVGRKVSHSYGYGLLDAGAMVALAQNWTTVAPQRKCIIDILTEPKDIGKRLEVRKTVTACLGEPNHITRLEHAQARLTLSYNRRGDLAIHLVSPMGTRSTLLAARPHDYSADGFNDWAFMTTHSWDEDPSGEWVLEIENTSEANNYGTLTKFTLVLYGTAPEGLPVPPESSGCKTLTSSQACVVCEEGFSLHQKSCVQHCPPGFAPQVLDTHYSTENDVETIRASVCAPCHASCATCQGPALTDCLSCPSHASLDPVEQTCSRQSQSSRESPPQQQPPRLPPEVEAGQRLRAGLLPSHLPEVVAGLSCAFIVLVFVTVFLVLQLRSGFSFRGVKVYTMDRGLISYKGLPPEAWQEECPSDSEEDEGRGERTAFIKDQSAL
How it was run: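 Counterscreen measures cleavage of 2 microM BOC-RVRR-AMC, below its ~15 microM Km, by 5 nM full-length human furin at pH 7.0 after a 15-min compound preincubation. Inhibition derives from the 15-min fluorescence increase at 37C.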

[14] = Confirmatory screen GU Rhodamine qHTS for Zika virus inhibitors qHTS (AID 1347157); conditions: purified enzyme assay, Rhodamine110 substrate fluorescence, 15 min; series mostly up to 229 µM; note: nearly all actives have a fitted effect of over 70% in size; note: potency is the fitted concentration of half-maximal effect
How it was run: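 Enzyme 25 nM in Tris-HCl pH 8.0 + 0.01% Tween 20; compounds up to 114 microM, 15 min RT dark; + Rhod110 substrate 1.5 microM; read t0 and 15 min; delta fluorescence → % inhibition → 4-parameter Hill fit.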

[15] = ZIKV-mCherry secondary qHTS for Zika virus inhibitors (AID 1347158); conditions: Vero cells, ZIKV-mCherry infection imaging, 48-72 h; series mostly up to 49.2 µM; note: top concentration of the series differs between compounds
How it was run: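 Compounds were tested in Vero monkey kidney cells infected with recombinant mCherry-expressing Zika virus at MOI 1 for 48-72 h at 37 °C. Fixed cells were nuclear-stained and imaged, and infection rate was taken as the fraction of mCherry-positive cells.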

[16] = Confirmatory screen NINDS Rhodamine qHTS for Zika virus inhibitors (AID 1347161); conditions: purified enzyme assay, Rhodamine110 substrate fluorescence, 15 min; series mostly up to 228 µM; note: nearly all actives have a fitted effect of over 60% in size; note: potency is the fitted concentration of half-maximal effect
How it was run: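 Kinetic fluorescence (Ex 480 nm, Em 540 nm) over 15 min with 1.5 microM Rhodamine110 peptide and 25 nM linked protease.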

[17] = system: Zika virus NS2B-NS3 protease (linked); assay: 384 well plate NINDS AMC confirmatory qHTS for Zika virus inhibitors (AID 1347163); conditions: Recombinant NS2B-NS3 protease, Ac-VKTGKR-AMC fluorescence; note: potency is the fitted concentration of half-maximal effect; nearly all actives have a fitted effect of over 50% in size
How it was run: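 Fluorescence at 355/460 nm was read after 25 minutes of cleavage of 30 microM Ac-VKTGKR-AMC at room temperature, in the dark. Before substrate addition, compounds (up to 1 mM final) sat ~15 minutes with 5, 30 or 60 nM linked protease. Signals were normalized to no-enzyme and no-inhibitor wells.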

Measured: Potency

Cc1ccccc1-n1c(Cn2ncc3c(N)ncnc32)nc2cccc(C)c2c1=O
inactive: [1] | [2] | [3] | [5] | [6] | [7] | [8]
active: [4] 23300 nM

CC=C(C)C(=O)O[C@H]1C(C)=C2[C@@H]3OC(=O)[C@@](C)(O)[C@@]3(O)[C@@H](OC(=O)CCC)C[C@](C)(OC(C)=O)[C@@H]2[C@@H]1OC(=O)CCCCCCC
inactive: [1] | [2] | [9] | [10] | [5]

CC(C)[C@]12O[C@@H]1[C@@H]1O[C@]13[C@]1(O[C@H]1C[C@@H]1C4=C(CC[C@@]13C)C(=O)OC4)[C@H]2O
inactive: [1] | [6]
active: [2] 26.1 nM | [9] 52.2 nM | [10] 0.0827 µM | [11] 0.0465 µM | [4] 104 nM | [5] 0.148 µM

COc1ccc(C(=O)c2c(C)n(CCN3CCOCC3)c3cc(I)ccc23)cc1
inactive: [1] | [5] | [6]
active: [2] 9270 nM

COc1cc2cc(c1Cl)N(C)C(=O)C[C@H](OC(=O)C(C)C)[C@]1(C)O[C@H]1[C@H](C)[C@@H]1C[C@@](O)(NC(=O)O1)[C@H](OC)C=CC=C(C)C2
active: [11] 26.1 µM | [4] 11.7 nM
inactive: [1] | [3] | [6]

CC[C@@]1(O)C(=O)OCc2c1cc1n(c2=O)Cc2cc3ccccc3nc2-1
active: [2] 369 nM | [9] 465 nM | [10] 0.827 µM | [3] 0.737 µM | [11] 0.104 µM | [4] 147 nM | [5] 2.09 µM | [12] 3.55 µM | [6] 2.12 µM

CC=C(C)C(=O)N[C@@H](c1ccccc1)[C@@H](O)C(=O)O[C@H]1C[C@@]2(O)[C@@H](OC(=O)c3ccccc3)[C@@H]3[C@]4(OC(C)=O)CO[C@@H]4C[C@H](O)[C@@]3(C)C(=O)[C@H](OC(C)=O)C(=C1C)C2(C)C
inactive: [1] | [10] | [6]
active: [11] 0.0414 µM | [4] 41.4 nM

O=C(N[C@H]1CN2CCC1CC2)c1ccc(Cl)cc1
active: [9] 414 nM | [4] 10400 nM
inactive: [1] | [10] | [12] | [13] | [6] | [7] | [8]

C[C@]12Cc3cn[nH]c3C[C@@H]1CC[C@@H]1[C@H]2CC[C@@]2(C)[C@H]1CC[C@]2(C)O
inactive: [1] | [2] | [10] | [4] | [5] | [6]

O=C(O)CCCOc1ccc(Cl)cc1Cl
inactive: [1] | [9] | [10] | [3] | [11] | [4] | [5] | [6]

C[C@@]12OC(=O)[C@]1([C@@H](O)[C@@H]1C=CCCC1)NC(=O)[C@H]2CCCl
active: [1] 4.14 µM | [2] 329 nM | [9] 737 nM | [10] 1.17 µM | [11] 1.17 µM | [5] 2.35 µM
inactive: [6]

O=C1C(I)=CC(=C(c2cc(I)c(O)c(I)c2)c2ccccc2C(=O)O)C=C1I
active: [2] 9270 nM | Furin (Homo sapiens) 18.7 µM | [6] 12.8 µM | [14] 2.82 µM | [16] 2.51 µM | [17] 50.1 µM
inactive: [1] | [9] | [10] | [11] | [4] | [5] | [15]

CC(=O)[O][Hg][c]1ccccc1
active: [1] 13.1 µM | [10] 4.65 µM | [3] 1.31 µM | [11] 1.17 µM | [4] 5850 nM | [5] 2.64 µM
inactive: [6]

O=[N+]([O-])c1c(Cl)c(Cl)cc(Cl)c1Cl
inactive: [1] | [2] | [9] | [10] | [3] | [5] | Furin (Homo sapiens) | [6] | [14] | [16]

COC1=CC(C)=C[C@@H](C)[C@@H](O)[C@@H](C)CC(C)=CC=C[C@H](OC)[C@H]([C@@H](C)[C@@H](O)[C@H](C)[C@@]2(O)C[C@@H](O)[C@H](C)[C@@H](C(C)C)O2)OC1=O
active: [3] 10.4 µM
inactive: [1] | [2] | [5] | [6]

O=c1[nH]c2ccc(Cl)cc2c(N[C@@H]2CN3CCC2CC3)c1-c1nc2ccccc2[nH]1
active: [1] 18.5 µM | [2] 3690 nM | [9] 2330 nM | [10] 26.1 µM | [3] 5.22 µM | [11] 1.31 µM | [4] 657 nM | [5] 5.26 µM
inactive: [6] | [8]

CC[C@H]1C=CC=CC[C@@H](C)[C@H](O)[C@@](C)(O)C(=O)[C@@H](C)[C@H](O)[C@@H](C)C(=O)[C@@H](C)[C@H](O)[C@@H](C)C=CC(=O)O[C@@H]2[C@@H](C)[C@H](CC1)O[C@]1(CC[C@H](C)[C@H](C[C@@H](C)O)O1)[C@H]2C
inactive: [10] | [4] | [6]
active: [1] 0.117 µM | [9] 4140 nM
